This is an account of results in PubChem BioAssay (NCATS).

Assay [1] is described as follows: Cell Viability - LYMP2-016 (AID 984).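 Further: cells exposed to compound for 24 hours at 37 °C; nearly all actives have a fitted effect of over 55% in size.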 Further: potency means the concentration at half of the fitted maximal effect. The note with it: LYMP2-016 lymphoblastoid cell viability, qHTS; series mostly up to 92.2 µM. In outline: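 Human lymphoblastoid cells (LYMP2-016), 2500/well in complete medium, preincubated 5 hr at 37 C, then compound-treated 24 hr at 37 C. Intracellular ATP read by CellTiter-Glo luminescence after 30 min at room temperature; AC50 from Hill-equation concentration-response fits.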
In general terms: qHTS replaces the single test concentration by a dilution series.

Assay [2] in a line: Cell Viability - LYMP2-018 (AID 985). Further: nearly all actives have a fitted effect of over 50% in size. Further: potency means the concentration at half of the fitted maximal effect. The note with it: LYMP2-018 lymphoblastoid cells, viability (qHTS); series mostly up to 92.2 µM. In outline: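 Luminescent ATP signal (CellTiter-Glo, read after 30 min at room temperature) reports viable cells after 24 hr compound treatment at 37 C. Concentration-response data were fitted to the standard Hill equation for AC50.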
Assay [3] can be described thus: Cell Viability - LYMP2-020 (AID 986). Further: nearly all actives have a fitted effect of over 55% in size. Further: potency means the concentration at half of the fitted maximal effect. As to conditions: series mostly up to 92.2 µM. The essentials:
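Luminescent ATP signal (CellTiter-Glo, 30 min at room temperature) is the read-out after 24 h compound treatment of lymphoblastoid cells at 37 C. AC50 values come from Hill-equation fits across concentrations.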

Assay [4] can be described thus: Cell Viability - LYMP2-022 (AID 987). Further: nearly all actives have a fitted effect of over 55% in size. Further: potency means the concentration at half of the fitted maximal effect. As to conditions: LYMP2-022 lymphoblastoid cell viability; series mostly up to 92.2 µM. In outline:
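qHTS: human lymphoblastoid cells 2500/well; 5 hr 37 C; cpd added; 24 hr 37 C; CellTiter-Glo, 30 min RT; luminescence. AC50 via Hill fit; tetraoctylammonium bromide positive ctrl.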

Assay [5] can be described thus: Cell Viability - LYMP2-024 (AID 988). Further: nearly all actives have a fitted effect of over 60% in size. Further: potency means the concentration at half of the fitted maximal effect. The note with it: LYMP2-024 lymphoblastoid cell viability; series mostly up to 92.2 µM. The essentials:
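Steps: seed 2500 cells/well, 5 hr 37 C; add compound, 24 hr 37 C; add CellTiter-Glo, 30 min room temperature; read luminescence. AC50 derived by Hill modelling of concentration-dependent ATP loss.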

Assay [6] can be described thus: Cell Viability - LYMP2-026 (AID 989). Further: nearly all actives have a fitted effect of over 50% in size. Further: potency means the concentration at half of the fitted maximal effect. As to conditions: LYMP2-026 lymphoblastoid cell viability, qHTS; series mostly up to 92.2 µM. The essentials: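 Luminescent ATP signal (CellTiter-Glo, 30 min room temperature) measures viable lymphoblastoid cells after 24 hr compound treatment at 37 C. Decreased ATP reflects acute toxicity; AC50 values come from Hill-equation modeling.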

Assay [7] is described as follows: Cell Viability - LYMP1-002 - Assay at 24 hr (AID 993). Further: potency means the concentration at half of the fitted maximal effect. The note with it: LYMP1-002 lymphoblastoid cells viability; series mostly up to 92.2 µM. In outline:
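Cells plated 2500/well, 5 hr 37 C; compounds added, 24 hr 37 C; CellTiter-Glo added, 30 min RT; luminescence read. Tetraoctylammonium bromide positive control. Hill-equation AC50.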

Assay [8] in a line: Cell Viability - LYMP1-002 - Assay at 40 hr (AID 994). Further: nearly all actives have a fitted effect of over 60% in size. Further: potency means the concentration at half of the fitted maximal effect. As to conditions: LYMP1-002 lymphoblastoid cell viability; series mostly up to 92.2 µM. The essentials: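 Luminescent ATP signal served as the viability readout, with decreases taken as toxicity. Cells were treated with compounds across a concentration range for 40 hours at 37 C, and AC50 values came from standard Hill modeling.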

Assay [9] concerns the target Alpha-galactosidase A (Homo sapiens) (UniProt P06280). As to the kind of experiment: Counterscreen for Glucocerebrosidase Inhibitors: qHTS Assay for Human alpha-Galactosidase at pH 4.5 (AID 992). As to conditions: purified enzyme, fluorogenic substrate; series mostly up to 76.9 µM. In outline: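 Concentration-response curves (0.7 nM to 77 uM final) were modeled with the Hill equation to give AC50. Reactions: 2 nM enzyme, 80 uM fluorogenic alpha-galactoside, pH 4.5 citric acid buffer, 20 min, room temperature.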

Assay [10] can be described thus: Cell Viability - LYMP2-014 (AID 983). Further: nearly all actives have a fitted effect of over 50% in size. Further: potency means the concentration at half of the fitted maximal effect. As to conditions: LYMP2-014 lymphoblastoid cells, viability qHTS; series mostly up to 92.2 µM. The essentials:
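Luminescent ATP signal (CellTiter-Glo, 30 min at room temperature) serves as the viability read-out after 24 hr compound exposure at 37 C. Cells were seeded at 2500 per well and settled 5 hr beforehand.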

Records with an inconclusive call do not appear. Activity calls are given as the source filed them. The call rests on the fitted dose curve; in most records, active means well fitted curve in the direction sought with a large enough effect; inconclusive means small, poorly fitted or top-dose-only effect, or another doubt; inactive means no such curve, though single readings can be large; an effect the other way counts as inactive or inconclusive.

Sequence of Alpha-galactosidase A (Homo sapiens) (P06280 whole entry, looked up): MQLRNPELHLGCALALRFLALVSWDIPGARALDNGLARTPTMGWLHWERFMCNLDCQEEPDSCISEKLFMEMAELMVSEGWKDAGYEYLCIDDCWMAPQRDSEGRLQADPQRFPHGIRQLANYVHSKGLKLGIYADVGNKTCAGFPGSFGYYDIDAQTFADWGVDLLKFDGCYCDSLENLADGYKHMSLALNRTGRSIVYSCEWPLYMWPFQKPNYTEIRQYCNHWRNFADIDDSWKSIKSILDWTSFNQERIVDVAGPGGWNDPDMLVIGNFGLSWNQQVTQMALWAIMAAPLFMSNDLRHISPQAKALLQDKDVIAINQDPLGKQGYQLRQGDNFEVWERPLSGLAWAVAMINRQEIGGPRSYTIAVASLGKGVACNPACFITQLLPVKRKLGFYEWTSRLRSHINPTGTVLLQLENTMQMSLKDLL

Take `COc1cc(/C=C/C(=O)CC(=O)/C=C/c2ccc(O)c(OC)c2)ccc1O`: the Potency in assay [1] was 39.8 µM (active); in assay [2], 39.8 µM (active); in assay [3], 31.6 µM (active); in [4] it was 25.1 µM (active); in assay [5], 25.1 µM (active); in assay [6], 31.6 µM (active). The Potency in [7] and in assay [8] was 39.8 µM (active) in each case.

Turning to `COc1ccccc1CNCCCCCCNCCCCCCCCNCCCCCCNCc1ccccc1OC`, the result in assay [9] was inactive.

With `Nc1ccc(O)c(C(=O)O)c1`, the Potency entry in [10], in assay [1], in assay [2], in assay [3], in [4] and in assay [5] was “inactive” in each case. Further, the Potency entry in assay [6], in assay [7] and in [8] was “inactive” in each case.

For `O=C1CN(/N=C/c2ccc([N+](=O)[O-])o2)C(=O)N1`, the Potency entry in assay [3], in [5] and in assay [7] was “inactive” in each case.

Consider `N#C/C(=C\c1ccc(O)c(O)c1)C(=O)c1ccc(O)c(O)c1`, for which, in assay [9], the call was inactive.

As to `O=C(O)CC[C@@H](C(=O)O)N1C(=O)c2ccccc2C1=O`, the result in assay [9] was inactive.

As for `O=C(Nc1ccccc1)c1cc([N+](=O)[O-])ccc1Cl`, the compound was called inactive in assay [9].

As for `C#C[C@]1(O)CC[C@H]2[C@@H]3CCc4cc(O)ccc4[C@H]3CC[C@@]21C`, the Potency result in assay [10], in assay [1], in [2], in [3], in assay [4] and in assay [5] was “inactive” in each case. The Potency result in [6] and in assay [7] was “inactive” in each case.

For the compound `N=C1N=C(N)c2cc3ccccc3cc21`, the Potency in assay [10], in assay [1], in assay [2], in [3], in assay [4] and in assay [5] was 39.8 µM (active) throughout. The Potency in assay [6], in assay [7] and in assay [8] was 39.8 µM (active) each time.

Regarding `Nc1nc2ccc([N+](=O)[O-])cc2s1`, the Potency result in assay [10], in assay [1], in [2], in assay [3], in [4] and in assay [5] was “inactive” throughout. Moreover, the Potency entry in [6], in assay [7] and in assay [8] was “inactive” throughout.

Regarding `CN(C)c1ccc(N=NS(=O)(=O)O)cc1`, the Potency entry in [10], in [1], in assay [2], in assay [3], in assay [4] and in [5] was “inactive” throughout. In addition, the Potency result in [6], in assay [7] and in assay [8] was “inactive” each time.

`NCCO`: the Potency result in assay [10], in assay [1], in assay [2], in assay [3], in assay [4] and in [5] was “inactive” each time. Further, the Potency result in assay [6], in [7] and in [8] was “inactive” throughout.

For the compound `CC(C)NCC(O)COc1cccc2ccccc12` (stereo not drawn), the Potency entry in assay [10], in assay [1], in [2], in assay [3], in assay [4] and in assay [5] was “inactive” in each case. The Potency entry in [6], in assay [7] and in assay [8] was “inactive” each time.

For `CC1(C)S[C@@H]2[C@H](NC(=O)[C@H](N)c3ccccc3)C(=O)N2[C@H]1C(=O)O`, the Potency result in [10], in [1], in assay [2], in [3], in assay [4] and in [5] was “inactive” each time. Besides, the Potency result in assay [6], in [7] and in assay [8] was “inactive” throughout.

As for `S=c1[nH]c2ccccc2s1`, the Potency entry in assay [10], in [1], in [2], in assay [3], in [4] and in [5] was “inactive” each time. Further, the Potency entry in assay [6], in assay [7] and in assay [8] was “inactive” each time.

As to `CN(C)c1ccc(C(=C2C=CC(=[N+](C)C)C=C2)c2ccccc2)cc1`, the Potency in assay [10] was 0.251 µM (active); in assay [1], 0.501 µM (active); in [2], 0.199 µM (active); in assay [3], 0.316 µM (active); in [4] it was 0.126 µM (active); in assay [5], 0.199 µM (active). The Potency is 0.316 µM (active) in [6], 0.794 µM (active) in assay [7] and 1 µM (active) in assay [8].

For the compound `CCCCCCCCCCCCCCCCCC(=O)O`, the Potency result in assay [10], in assay [1], in [2], in [3], in assay [4] and in [5] was “inactive” each time. Further, the Potency entry in assay [6], in assay [7] and in assay [8] was “inactive” each time.

As to `CCCCCCCC/C=C\CCCCCCCC(=O)NCCO`, the compound was called inactive in [9].

As for `c1ccc2sc(SSc3nc4ccccc4s3)nc2c1`, the Potency entry in [10], in assay [1], in [2], in assay [3], in assay [4] and in assay [5] was “inactive” each time. Besides, the Potency entry in [6], in [7] and in [8] was “inactive” each time.

Take `O=C(O)c1cc(O)c(O)c(O)c1`: the Potency result in assay [10], in assay [1], in [2], in [3], in assay [4] and in assay [5] was “inactive” each time. The Potency result in assay [6], in assay [7] and in assay [8] was “inactive” throughout.

As to `Oc1ccccc1O`, the Potency entry in assay [1] and in assay [7] was “inactive” in each case. Moreover, in [9], the compound was classed as inactive.

With `C[N+](C)(CCCCCC[N+](C)(C)CCCN1C(=O)c2cccc3cccc(c23)C1=O)CCCN1C(=O)c2cccc3cccc(c23)C1=O`, the result in [9] was inactive.

For `NO`, in assay [9], the compound was classed as inactive.

In the case of `O=C(O)c1cc([N+](=O)[O-])ccc1NCCCc1ccccc1`, the compound was classed as inactive in assay [9].

With `C=C[C@H]1CN2CC[C@@H]1C[C@@H]2[C@@H](O)c1ccnc2ccc(OC)cc12`, the outcome in [9] was inactive.

For the compound `O=c1[nH]c2cc([N+](=O)[O-])c([N+](=O)[O-])cc2[nH]c1=O`, the compound was classed as inactive in assay [9].

As for `CN(C)C(N)=NCCC[C@H](N)C(=O)O`, the call in [9] was inactive.

Take `CC(C)(C=O)Cc1cc(C(C)(C)C)c(O)c(C(C)(C)C)c1`: in assay [9], the call was inactive.

On to `O=c1[nH]c2cc(Cl)c(Cl)cc2[nH]c1=O`, for which the outcome in assay [9] was inactive.

For `CCN1/C(=C/C(C)=O)Sc2ccc(OC)cc21`, the result in [9] was inactive.

`C[C@@H](NC(=O)/C(C#N)=C/c1ccc(O)c(O)c1)c1ccccc1`: the outcome in [9] was inactive.

On to `c1ccc(-c2ccccn2)nc1`, for which the compound was called inactive in [9].

Turning to `N.N.O=C(O)C1(C(=O)O)CCC1.[Pt]`, the outcome in assay [9] was inactive.

For the compound `Brc1c(Br)c(Br)c2n[nH]nc2c1Br`, the call in [9] was inactive.

Consider `O=C(O)[C@@H]1C[C@@H](C(=O)O)N1`, for which the result in assay [9] was inactive.

Take `NCCNC(=O)c1ncsc1-c1cccc(F)c1`: the outcome in [9] was inactive.

Turning to `CN1CCc2ccccc2Cc2[nH]c3ccccc3c2CC1`, the outcome in assay [9] was inactive.

Take `CN1CCc2cc(NC(=O)Nc3cccnc3)ccc21`: the compound was called inactive in assay [9].

Take `O=C(Nc1cccc(C(=O)Nc2ccc(S(=O)(=O)O)c3cc(S(=O)(=O)O)cc(S(=O)(=O)O)c23)c1)Nc1cccc(C(=O)Nc2ccc(S(=O)(=O)O)c3cc(S(=O)(=O)O)cc(S(=O)(=O)O)c23)c1`: in [9], the call was inactive.

Consider `O=c1[nH]c2ccccc2n1CCCN1CCN(C(c2ccccc2)c2ccccc2)CC1`, for which, in [9], the outcome was inactive.

Turning to `C[N+]1(C)CCC(OC(=O)C(c2ccccc2)c2ccccc2)CC1`, the outcome in assay [9] was inactive.

For the compound `NCCSSCCN`, in assay [9], the result was inactive.

Turning to `O=Nc1ccc2oc(=O)ccc2c1`, in [9], the outcome was inactive.

As to `Ic1ccc(N2CCN(Cc3c[nH]c4ncccc34)CC2)cc1`, the compound was classed as inactive in assay [9].

On to `NCCCCC(=O)O`, for which the compound was classed as inactive in assay [9].

Regarding `COc1cc(OC)c(/C=C2/C(=O)Nc3ccccc32)c(OC)c1`, the result in assay [9] was inactive.

For `N#C/C(=C\c1ccc(O)c(O)c1)C(=O)NCc1ccccc1`, the compound was called inactive in [9].

In the case of `N#C/C(=C\c1ccc(O)c(O)c1)C(=O)NCCCc1ccccc1`, the compound was classed as inactive in assay [9].

On to `COc1cccc(C(=O)NCCN2CCN(c3ccc(Cl)cc3)CC2)c1`, for which, in assay [9], the compound was called inactive.

Turning to `Oc1cc2c(cc1O)CN(C(=S)NCCc1ccc(Cl)cc1)CCC2`, the call in [9] was inactive.

For `COc1cc2c(CCNC(C)=O)c[nH]c2cc1Cl`, the outcome in [9] was inactive.

As to `COc1ccccc1N1CCN(CCCCNS(=O)(=O)c2cccc3c(N(C)C)cccc23)CC1`, the call in assay [9] was inactive.

For `Cc1cc(NC(=O)Nc2ccc3c(ccn3C)c2)sn1`, the compound was classed as inactive in assay [9].

As to `CN1[C@@H]2CC[C@H]1CC(OC(c1ccccc1)c1ccccc1)C2` (stereo partly drawn), in [9], the result was inactive.
